# Experimental data from PubChem BioAssay.
# The source made the active and inactive calls. Unless noted, no rule for the calls is given here.
# Legend:
# [1] = compound effects on lung adenocarcinoma cell viability – A549, calcein-AM fluorescence, 48 h, basal, profiling panel (AID 1162); settings: higher = more signal; also: test concentration not given here
# [2] = compound effects on differentiated 3T3-L1 adipocyte viability – cell-based, 3T3-L1 adipocytes, calcein-AM fluorescence, 48 h, basal, profiling panel (AID 1163); settings: 3T3-L1 adipocytes viability, higher = more signal; also: test concentration not given here
# [3] = compound effects on hepatocellular carcinoma cell viability – HepG2, calcein-AM fluorescence, 48 h, basal, profiling panel (AID 1164); settings: higher = more signal; also: test concentration not given here
# [4] = compound effects on multiple myeloma cell viability – MM1S, calcein-AM fluorescence, 48 h, basal, profiling panel (AID 1165); settings: higher = more signal;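 also: viability of MM1S multiple myeloma cells under basal unstimulated conditions; test concentration not given here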
# [5] = calcein-AM signal in unstimulated myeloma cells – cell-based, calcein-AM fluorescence, 48 h, PK04 Diversity Set, profiling panel (AID 1166); settings: RPMI8226 myeloma viability, higher = more signal;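 also: cells grown under basal conditions without added stimulus; test concentration not given here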
# [6] = JC-1 mitochondrial signal, unstimulated HepG2 cells – cell-based, JC-1 fluorescence, 24 h, 100 nL compound, profiling panel (AID 1167); settings: HepG2 mitochondrial potential, higher = more signal; also: test concentration not given here
# [7] = JC-1 mitochondrial signal, unstimulated adipocytes – cell-based, JC-1 fluorescence, 3T3-L1 adipocytes, 24 h, 100 nL compound, profiling panel (AID 1168); settings: JC-1 mitochondrial fluorescence, higher = more signal, called active from +8 up or from −8 down; also: test concentration not given here
# [8] = JC-1 mitochondrial signal, unstimulated myeloma cells – cell-based, JC-1 fluorescence, RPMI8226, 24 h, 100 nL compound, profiling panel (AID 1169); settings: JC-1 mitochondrial potential fluorescence, higher = more signal; also: test concentration not given here
# [9] = JC-1 mitochondrial signal, unstimulated MM1S myeloma – cell-based, JC-1 fluorescence, 24 h, 100 nL compound, profiling panel (AID 1170); settings: MM1S mitochondrial potential, higher = more signal; also: test concentration not given here
# [10] = resazurin metabolic signal in A549 cells – cell-based, resazurin fluorescence, 24 h, PK04 Diversity Set, profiling panel (AID 1171); settings: A549 viability, higher = more signal, called active from +8 up or from −8 down; also: test concentration not given here
# [11] = resazurin metabolic signal in HepG2 cells – cell-based, resazurin fluorescence, 24 h, PK04 Diversity Set, profiling panel (AID 1172); settings: HepG2 viability, higher = more signal; also: test concentration not given here
# [12] = budding yeast growth changes without added modifier – OD600, strain BY4716, 24 h, basal condition, primary screen (AID 1173); settings: S. cerevisiae BY4716 growth, OD600, 24 h; higher = more signal, called active from +8 up or from −8 down
# [13] = viability profiling in MM1S myeloma cells – cell-based, resazurin fluorescence, basal, 24 h, PK04 Diversity Set, profiling panel (AID 1174); settings: higher = more signal, called active from +8 up or from −8 down; also: test concentration not given here
# [14] = molecular target: Dihydroorotate dehydrogenase (quinone), mitochondrial (Plasmodium falciparum (isolate 3D7)) (UniProt Q08210); experiment: inhibition of P. falciparum DHODH – biochemical, C-terminal His tag, absorbance 600 nm, primary screen (AID 1175); settings: PfDHODH enzyme, DCIP absorbance 600 nm; higher = more signal, called active from +8 up or from −8 down;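 also: recombinant parasite enzyme with a five histidine tag at its C terminus; test concentration not given here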
# Sequence of Dihydroorotate dehydrogenase (quinone), mitochondrial (Plasmodium falciparum (isolate 3D7)) (Q08210 whole entry, looked up): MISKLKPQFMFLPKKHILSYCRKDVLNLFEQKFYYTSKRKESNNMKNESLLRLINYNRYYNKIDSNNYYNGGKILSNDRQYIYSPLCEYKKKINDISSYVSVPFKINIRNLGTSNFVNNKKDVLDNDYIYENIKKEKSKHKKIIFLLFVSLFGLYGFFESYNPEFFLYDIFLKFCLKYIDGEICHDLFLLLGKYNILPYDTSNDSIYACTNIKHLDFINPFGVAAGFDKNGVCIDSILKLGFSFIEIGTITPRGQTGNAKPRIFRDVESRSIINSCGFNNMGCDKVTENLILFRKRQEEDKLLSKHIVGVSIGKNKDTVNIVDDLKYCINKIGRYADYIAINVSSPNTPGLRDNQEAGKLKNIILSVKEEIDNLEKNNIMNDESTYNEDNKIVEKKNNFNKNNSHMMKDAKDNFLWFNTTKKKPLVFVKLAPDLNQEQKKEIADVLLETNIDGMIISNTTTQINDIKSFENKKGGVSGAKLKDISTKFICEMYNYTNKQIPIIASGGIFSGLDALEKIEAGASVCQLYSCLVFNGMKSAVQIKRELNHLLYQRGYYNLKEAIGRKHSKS
# [15] = inhibition of PAO1 biofilm formation – strain PAO1, LB-PBS medium, absorbance 600 nm, primary screen (AID 1176); also: test concentration not given here; settings: P. aeruginosa PAO1 growth/biofilm, A600, 12 h; higher = more signal
# [16] = growth modulation of vineyard yeast isolate – strain RM11-1a, OD600, basal, 24 h, primary screen (AID 1177);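 also: cultures grown under basal conditions with no added stressor; test concentration not given here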; settings: S. cerevisiae RM11-1a growth, OD600, 24 h; higher = more signal, called active from +8 up or from −8 down
# [17] = growth of efflux-deficient E. coli DRC39 – strain DRC39, OD650, 24 h, E. coli filamentation inducers, primary screen (AID 1178);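 also: growth measured as culture turbidity by optical density at 650 nm; test concentration not given here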; settings: E. coli DRC39 acrAB, higher = more signal, called active from +8 up or from −8 down
# [18] = growth of efflux-deficient E. coli DRC39 – strain DRC39, OD650, 48 h, E. coli filamentation inducers, primary screen (AID 1179);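 also: screen aims at cell division blockers that make cells filament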; settings: E. coli DRC39 delta-acrAB growth, higher = more signal, called active from +8 up or from −8 down
# [19] = viability profiling in RPMI8226 myeloma cells – cell-based, resazurin fluorescence, basal, 24 h, PK04 Diversity Set, profiling panel (AID 1180); settings: higher = more signal;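 also: RPMI8826 multiple myeloma cell line at 5000 cells per well; test concentration not given here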
# [20] = molecular target: E3 ubiquitin-protein ligase XIAP (Homo sapiens) (UniProt P98170); experiment: small molecules binding XIAP protein – biophysical, small-molecule microarray, fluorescence 635 nm, primary screen (AID 1181); settings: higher = more signal;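 also: score merges 667 nm emission and signal to noise over triplicate slides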
# Sequence of E3 ubiquitin-protein ligase XIAP (Homo sapiens) (P98170 whole entry, looked up): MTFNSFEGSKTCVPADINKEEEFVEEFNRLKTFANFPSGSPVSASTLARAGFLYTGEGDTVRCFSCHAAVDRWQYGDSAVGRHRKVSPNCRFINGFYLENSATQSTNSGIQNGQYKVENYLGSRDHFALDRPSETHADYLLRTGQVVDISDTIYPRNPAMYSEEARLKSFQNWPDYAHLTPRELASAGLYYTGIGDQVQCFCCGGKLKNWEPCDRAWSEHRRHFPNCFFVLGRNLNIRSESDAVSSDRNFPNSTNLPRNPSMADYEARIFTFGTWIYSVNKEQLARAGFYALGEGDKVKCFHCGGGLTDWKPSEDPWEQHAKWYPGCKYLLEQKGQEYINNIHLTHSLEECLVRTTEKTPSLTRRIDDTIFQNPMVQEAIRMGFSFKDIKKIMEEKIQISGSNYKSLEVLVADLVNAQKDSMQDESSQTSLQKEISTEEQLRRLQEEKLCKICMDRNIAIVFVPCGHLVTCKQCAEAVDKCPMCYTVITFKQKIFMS
Structure (SMILES),z-score [1],z-score [2],z-score [3],z-score [4],z-score [5],z-score [6],z-score [7],z-score [8],z-score [9],z-score [10],z-score [11],z-score [12],z-score [13],composite z-score [14],z-score [15],z-score [16],z-score [17],z-score [18],z-score [19],composite z-score [20]
C=C(COC)/C(=C/C[C@@H](OC(=O)c1ccncc1)c1cccc(OCCO)c1)c1cc(C(=O)OC)ccc1OC,-0.637,-0.628,-1.45,-2.22,-2.37,1.37,-0.109 (inactive),-0.574,-1.26,-1.8 (inactive),-0.114,-18.2 (active),-0.477 (inactive),-7.37 (inactive),0.236 (inactive),-22.1 (active),0.802 (inactive),0.488 (inactive),0.0987,0.201
[N-]=[N+]=NCc1ccccc1[C@H]1OC(c2ccc(OCCCO)cc2)=N[C@@]1(Cc1ccccc1N=[N+]=[N-])C(=O)NCCN1CCOCC1,-0.71,-0.675,0.0583,-1.71,-1.52,-0.247,-0.738 (inactive),-0.841,-0.549,0.0825 (inactive),-0.634,-1.11 (inactive),-1.22 (inactive),1.15 (inactive),0.591 (inactive),1.41 (inactive),-0.0057 (inactive),-0.357 (inactive),-1.17,-0.0414
COCCOC(=O)N1C(=O)[C@@]2(c3ccccc31)[C@H](c1ccccc1OCCO)N1[C@H](c3ccccc3)[C@H](c3ccccc3)OC(=O)[C@H]1[C@@H]2C(=O)N1CCc2cc(OC)c(OC)cc2C1,-0.322,1.09,-0.628,-1.87,-1.49,0.822,0.977 (inactive),-0.337,-0.582,-0.395 (inactive),-0.413,1.99 (inactive),0.181 (inactive),0.301 (inactive),1.96 (inactive),3.06 (inactive),-1.29 (inactive),-1.3 (inactive),0.186,-0.146
CCCC=C(CCC)[C@@H](NS(=O)(=O)CC)c1ccccc1,-2.33,-0.924,-1.71,-2.83,-3.64,-2.68,-0.517 (inactive),-0.889,-0.177,0.677 (inactive),0.281,1.32 (inactive),-0.364 (inactive),-0.317 (inactive),0.302 (inactive),0.462 (inactive),-1.1 (inactive),-0.0887 (inactive),-0.745,0.23
C=CC[C@]1(C(=O)N(C)C)N=C(c2ccc(OCCCO)cc2)O[C@H]1c1ccccc1,0.203,1.17,-0.308,-0.27,-1.19,1.5,0.644 (inactive),-0.741,-1.33,1.32 (inactive),0.549,-2.54 (inactive),0.911 (inactive),-0.588 (inactive),-0.484 (inactive),-0.689 (inactive),1.23 (inactive),0.771 (inactive),0.586,0.133
COC(=O)C(CC#Cc1ccc2c(c1)[C@]1(C(=O)N2)[C@H](c2ccccc2OCCO)N2[C@H](c3ccccc3)[C@H](c3ccccc3)OC(=O)[C@H]2[C@@H]1C(=O)Nc1nc2ccccc2s1)C(=O)OC,0.689,1.15,0.755,-3.33,-1.74,-2.74,-0.00705 (inactive),-0.905,-0.548,-0.203 (inactive),-0.449,1.4 (inactive),0.699 (inactive),-8 (inactive),3.7 (inactive),2.33 (inactive),-0.0715 (inactive),0.172 (inactive),1.05,0.0264
CC(C)CN1C(=O)[C@@]2(Cc3ccccc31)c1ccccc1C(=O)N(Cc1ccccc1)[C@H]2c1ccc(CO)cc1,-0.225,-0.0208,-0.134,-0.688,-0.152,-0.529,-0.224 (inactive),0.0482,1.07,-0.252 (inactive),-0.436,0.145 (inactive),-0.765 (inactive),-2.4 (inactive),0.745 (inactive),-0.286 (inactive),0.109 (inactive),-0.663 (inactive),-0.904,-0.25
CC(=O)NCCCC[C@@H]1NC(=O)[C@@H]2C[C@H](C(=O)NCCCC[N+](C)(C)C)[C@H](c3cccc(OCCO)c3)N2C1=O,-1.05,-1.28,-0.776,-0.265,-1.95,-0.851,-0.0939 (inactive),0.287,0.235,-0.485 (inactive),-0.44,1.41 (inactive),-1.56 (inactive),-22.3 (active),0.876 (inactive),0.954 (inactive),-0.0845 (inactive),-0.629 (inactive),-0.803,0.142
COC(=O)[C@@]1(Cc2ccc(OC)cc2)[C@H]2c3cc(C(=O)N(C)C)n(Cc4cc(C)n(C)n4)c3C[C@H]2CN1C(=O)c1ccccc1,-0.892,0.336,-0.384,-0.407,-1.77,1.57,-0.938 (inactive),0.534,-0.228,-1.9 (inactive),-1.04,0.932 (inactive),-1.82 (inactive),-0.546 (inactive),0.992 (inactive),0.949 (inactive),-1.2 (inactive),-1.29 (inactive),-0.936,0.0018
COc1ccc(C(=O)Nc2ccc3c(c2)[C@]2(O[C@@H](CCO)[C@H]([Si](C)(C)c4ccc(OC)cc4)[C@H]2C)C(=O)N3Cc2ccccc2)cc1,-1.34,1.39,-2.56,-2.64,-2.99,0.00933,-0.0069 (inactive),-0.965,-0.497,-2.42 (inactive),-1.9,-2.35 (inactive),-7.18 (inactive),-0.454 (inactive),1.55 (inactive),2.47 (inactive),0.799 (inactive),-0.167 (inactive),-2.51,-0.165
COCCOC(=O)N1C(=O)[C@@]2(c3cc(C#CC4(O)CCCCCC4)ccc31)[C@H](C(=O)N1CCc3cc(OC)c(OC)cc3C1)[C@H]1C(=O)O[C@H](c3ccccc3)[C@H](c3ccccc3)N1[C@@H]2c1ccccc1OCCO,0.863,1.59,0.898,-0.401,-1.47,0.782,1.29 (inactive),-0.477,-0.952,0.993 (inactive),0.032,1.96 (inactive),0.162 (inactive),0.666 (inactive),1.01 (inactive),2.98 (inactive),-0.0554 (inactive),0.585 (inactive),0.793,0.0297
O=C(CS)NCCCCCNC(=O)[C@@H]1C[C@@H]2C(=O)N3CCC[C@H]3C(=O)N2[C@@H]1c1ccc(O)cc1,0.644,-0.239,0.413,-0.96,0.125,-0.264,-0.155 (inactive),-0.282,0.684,-0.284 (inactive),-0.196,-0.419 (inactive),-0.0752 (inactive),0.252 (inactive),-0.102 (inactive),0.132 (inactive),-0.651 (inactive),-0.265 (inactive),-0.0255,-0.127
CC(C)CNC(=O)[C@@]1(C)c2ccccc2C(=O)N(Cc2ccccc2)[C@H]1c1ccc(CO)cc1,-0.151,-0.751,-0.323,-0.408,0.0402,0.164,-0.491 (inactive),0.0136,-0.216,0.407 (inactive),0.702,-0.11 (inactive),-0.0059 (inactive),-0.362 (inactive),-0.273 (inactive),-1.07 (inactive),0.165 (inactive),-0.185 (inactive),-0.551,-0.395
CN1C(=O)C2C=CC(C(O)c3cccc4ccccc34)N(NC(=O)OC(C)(C)C)C2C1=O (stereo not given),-0.927,-0.0679,-0.559,-0.248,-1.49,-2.24,-0.532 (inactive),0.219,0.437,-0.195 (inactive),-1.12,-3.8 (inactive),-0.776 (inactive),-0.878 (inactive),0.378 (inactive),-0.0808 (inactive),-0.555 (inactive),-0.403 (inactive),-0.693,0.156
COC(=O)c1ccc(OC)c(/C=C\CC(CCc2ccccc2)OC(C)=O)c1 (stereo not given),-0.349,-0.191,-0.349,-1.35,0.346,-1.3,-0.459 (inactive),-0.48,0.893,0.671 (inactive),-0.928,-0.527 (inactive),-0.0834 (inactive),-0.162 (inactive),-0.131 (inactive),-0.424 (inactive),0.0214 (inactive),-0.238 (inactive),0.271,-0.253
COc1ccc(C#Cc2ccc3c(c2)[C@]2(C(=O)N3)[C@H](c3ccc(OCCO)cc3)N3[C@H](c4ccccc4)[C@H](c4ccccc4)OC(=O)[C@H]3[C@@H]2C(=O)N2CCN(c3ncccn3)CC2)cc1,-0.446,1.15,-0.646,0.496,-0.106,-0.851,4.27 (inactive),-0.507,-0.816,1.32 (inactive),1.45,1.56 (inactive),1.48 (inactive),-1.7 (inactive),1.66 (inactive),1.92 (inactive),0.101 (inactive),-0.344 (inactive),1.61,0.16
COC(=O)[C@@]1(Cc2ccccc2)[C@H]2c3cc(C(=O)N4CCCC4)n(CCO)c3C[C@H]2CN1C(=O)c1ccccc1,-0.258,0.577,0.345,-0.867,0.688,0.844,0.671 (inactive),0.0245,-0.77,-0.103 (inactive),0.445,0.192 (inactive),-0.892 (inactive),-1.2 (inactive),0.259 (inactive),-0.483 (inactive),0.355 (inactive),1.05 (inactive),0.309,0.202
O=C(N1CCOCC1)[C@@]1(CCS(=O)(=O)c2ccccc2)COC(c2ccc(OCCCO)cc2)=N1,0.437,-1.09,-0.0333,0.205,0.108,-0.33,-0.4 (inactive),0.238,-0.659,0.201 (inactive),0.0754,0.0036 (inactive),-0.262 (inactive),0.0576 (inactive),0.193 (inactive),0.0216 (inactive),-0.0668 (inactive),0.589 (inactive),-0.387,-0.02
